# High-throughput results deposited in PubChem BioAssay by several laboratories.
# SUMO HTRF inh – SUMOylation inhibition; P63279; HTRF SUMOylation assay, SAE1/SAE2 + UBC9, in vitro; inhibition, % at 35 µM; 290,000 compounds, 0.36% hits; AID 2006; in the data active means inhibition above about 50%, passing the limit was not always enough
# SIRT5 block – blocks human SIRT5 desuccinylation of peptide; Q9NXA8; Purified SirT5, succinyl-peptide AMC, trypsin-coupled fluorescence; inhibition, % at 15 µM; 330,000 compounds, 1.1% hits; AID 652115; in the data active means inhibition above about 15%
# Target sequence (Q9NXA8 whole entry, looked up): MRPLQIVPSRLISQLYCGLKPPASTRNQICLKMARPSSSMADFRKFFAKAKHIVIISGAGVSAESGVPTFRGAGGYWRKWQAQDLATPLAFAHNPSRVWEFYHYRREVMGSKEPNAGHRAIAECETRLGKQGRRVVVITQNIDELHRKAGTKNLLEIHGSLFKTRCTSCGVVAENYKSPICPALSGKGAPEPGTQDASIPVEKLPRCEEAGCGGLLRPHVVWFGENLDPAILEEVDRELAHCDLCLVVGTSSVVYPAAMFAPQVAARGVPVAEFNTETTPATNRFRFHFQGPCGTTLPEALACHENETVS
# CASP6 VEID inh – blocks human caspase-6 cleavage activity; 350,000 compounds, 0.53% hits; inhibition, % at 12.5 µM; purified caspase-6, Z-VEID-R110 cleavage fluorescence; AID 686996; P55212;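 active means mean inhibition across replicates at least about 35%, with every replicate also reaching that limit, limit read from the data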;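 further: 0% = median of neutral control wells and 100% = no fluorescence left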
# Target sequence (P55212 24-179 limits assumed): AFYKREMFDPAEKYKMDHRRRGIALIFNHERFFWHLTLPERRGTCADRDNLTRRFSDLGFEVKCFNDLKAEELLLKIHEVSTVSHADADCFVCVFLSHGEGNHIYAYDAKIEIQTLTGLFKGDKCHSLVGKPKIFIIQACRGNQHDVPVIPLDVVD
# Target sequence (P55212 194-293 limits assumed): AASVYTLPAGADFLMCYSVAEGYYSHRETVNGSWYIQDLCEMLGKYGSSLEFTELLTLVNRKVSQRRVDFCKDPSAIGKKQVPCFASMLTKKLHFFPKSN
# NSD2 HMT inh – NSD2 (human) methyltransferase inhibition | inhibition, % at 12.5 µM | 310,000 compounds, 0.54% hits | NSD2 peptide methylation, AlphaScreen, 120 min; in the data active means inhibition above about 50%
# * = called active by the depositor; / = not tested or not shown; ! = not confirmed by another sample. Only some compounds are listed: those with a hit (about 1.6% of all), similar ones and a draw of the others.
SMILES,SUMO HTRF inh,SIRT5 block,CASP6 VEID inh,NSD2 HMT inh
COc1ccc(Cl)cc1NC(=O)CN(C)CC(=O)Nc1cc(OC)c(OC)c(OC)c1,18.3,15.3*,-1.2,-0.3
COc1ccc(S(=O)(=O)N2C[C@@H](O)COC[C@@H]3O[C@@H](CC(=O)NCc4ccc(Cl)c(Cl)c4)CC[C@H]32)cc1,/,15.3*,1.0,/
Cc1noc(C)c1NC(=O)N(C)C[C@H]1OCCCC[C@@H](C)Oc2ccc(NS(=O)(=O)c3c(C)noc3C)cc2C(=O)N([C@H](C)CO)C[C@@H]1C,/,28.3*,1.3,/
COc1ccccc1-c1ccccc1[C@@H]1[C@@H](C#N)N(C(=O)C2CC2)[C@H]1CO,/,-0.4,1.5,/
CC(C)c1cn(CC[C@H]2CC[C@@H](NC(=O)C3CC3)[C@H](CO)O2)nn1,/,4.4,5.7,/
Cc1cc(C)cc(NC(=S)Nc2cccc3cnccc23)c1,94.1,-1.0,19.8,15.9
COc1cc(C(=O)NNC(=O)C2CC=CCC2C(=O)O)cc(OC)c1OC (stereo unspecified),20.5,-4.6,-2.0,-2.1
COc1cccc(CN2[C@@H]3CNC[C@H]2C3c2ccc(-c3cccc(C#N)c3)cc2)c1 (stereo partly specified),/,4.5,-1.4,/
c1ccc(COc2ncnc3c2ncn3CCCN2CCN(c3ccccn3)CC2)cc1,/,-2.5,-2.5,/
NC(=N\N=Cc1ccco1)/C(N)=N/N=Cc1ccco1,/,2.1,61.8*,1.1
CN(C)CCNS(=O)(=O)c1ccc2c3c(cccc13)C(=O)N2,52.8*,-21.8,-3.5,4.4
COC(=O)C1=C(C)N(Cc2ccccc2C(F)(F)F)C(=NCc2ccc3c(c2)OCO3)NC1c1ccccc1 (stereo unspecified),/,16.5*,0.4,0.0
COc1ccccc1CN1[C@H](CO)[C@H](c2ccccc2)C12CN(C(C)=O)C2,/,16.5*,0.9,/
C[C@H]1CN([C@@H](C)CO)S(=O)(=O)c2ccc(C#CC3CCCCC3)cc2O[C@@H]1CN(C)C,/,4.2,0.7,/
O=C(O)c1cnn(-c2nc(-c3cccc(F)c3)cs2)c1C(F)(F)F,14.9,-0.9,4.4,-1.6
COc1cccc(NC(=O)N(C)C[C@H]2Oc3cc(-c4ccccc4F)ccc3S(=O)(=O)N([C@H](C)CO)C[C@H]2C)c1,/,15.6*,-1.4,/
CCOc1ccc(CCNS(=O)(=O)c2cn(C)cn2)cc1OCC,13.8,33.1*,2.7,2.6
CN(C)CCCNC(=O)[C@H]1[C@H](CO)[C@H]2Cn3c(cccc3=O)[C@H]2N1C(=O)Nc1ccccc1,/,1.4,-1.6,/
COc1ccc(C(=O)/C=C/c2cccc(OCc3ccccc3)c2)cc1CSCC(=O)O,28.8,3.9,43.5*,42.8
C[C@H](CO)N1C[C@H](C)[C@H](CN(C)C(=O)Nc2ccc(C(F)(F)F)cc2)OCCCC[C@H](C)Oc2ccc(NC(=O)Nc3ccc(F)cc3)cc2C1=O,/,16.7*,-0.8,/
C[C@@H]1CCCCO[C@@H](CN(C)S(=O)(=O)c2cccs2)[C@H](C)CN([C@@H](C)CO)C(=O)c2cc(NS(=O)(=O)c3cccs3)ccc2O1,/,0.9,1.2,/
COc1ccc(S(=O)(=O)Nc2ccc3c(c2)C(=O)N([C@H](C)CO)C[C@@H](C)[C@H](CN(C)C(=O)Nc2ccc(F)cc2)OCCCC[C@@H](C)O3)cc1,/,15.4*,3.0,/
C/C=C(\C)C(=O)Nc1cccc(C2=NOC3(C2)C[C@@H](C(N)=O)N(C(=O)c2ccccc2C(=O)c2ccccc2)C3)c1 (stereo partly specified),8.0,8.6,6.2,/
C[C@@H]1CN([C@H](C)CO)C(=O)Cc2cc(NS(=O)(=O)c3ccc(F)cc3)ccc2O[C@H]1CN(C)S(=O)(=O)c1cccs1,/,4.5,-2.4,/
COc1ccccc1/C=C/C(=O)OCC(=O)Nc1ccccc1Sc1ccccc1,0.2,17.5*,-2.5,2.4
SMILES,SUMO HTRF inh,SIRT5 block,CASP6 VEID inh,NSD2 HMT inh
O=C(Nc1ccccc1F)N1C[C@@H]2N[C@H](C1)C2c1ccc(/C=C/c2ccccc2)cc1 (stereo partly specified),/,26.9*,-1.3,/
CC(C)CC#Cc1ccc([C@@H]2[C@@H](CO)N3C(=O)CN(C(=O)c4ccccn4)C[C@H]23)cc1,/,33.1*,-1.3,/
Cc1ccc(-c2csc(NC(=O)/C=C/c3ccco3)c2C(=O)O)cc1,0.3,6.9,75.4*,4.0
CC(C)CC#Cc1ccc2c(c1)O[C@H](CN(C)C(=O)NC1CCCC1)[C@@H](C)CN([C@@H](C)CO)S2(=O)=O,/,19.1*,1.4,/
CC(=O)N1CCc2c(sc(NC(=O)c3ccc([N+](=O)[O-])o3)c2C#N)C1,18.3,3.1,37.6*,/
C[C@@H]1CCCCO[C@H](CN(C)C(=O)Nc2ccccc2)[C@@H](C)CN([C@@H](C)CO)C(=O)c2cc(N(C)C)ccc2O1,/,0.4,0.7,/
C[C@@H]1CCCCO[C@H](CN(C)S(=O)(=O)c2cn(C)cn2)[C@@H](C)CN([C@H](C)CO)C(=O)c2cc(NC(=O)Nc3ccccc3)ccc2O1,/,-0.3,3.5,/
NC(=N\N=Cc1ccccc1)/C(N)=N/N=Cc1ccccc1,/,/,4.2,-1.1
COc1ccc(S(=O)(=O)Nc2ccc3c(c2)C(=O)N([C@@H](C)CO)C[C@H](C)[C@@H](CN(C)C(=O)c2ccncc2)OCCCC[C@@H](C)O3)cc1,/,1.3,1.9,/
Cc1ccc(S(=O)(=O)Nc2ccc3c(c2)C(=O)N([C@H](C)CO)C[C@@H](C)[C@H](CN(C)C(=O)Nc2ccc(C(F)(F)F)cc2)OCCCC[C@@H](C)O3)cc1,/,15.6*,0.9,/
O=C(C[C@H]1CC[C@@H](NC(=O)C2CC2)[C@H](CO)O1)NCc1ccccc1Cl,/,-4.5,1.1,/
CC(C1SC(=S)NC1=O)C1SC(=S)NC1=O (stereo unspecified),/,12.4,68.2*,31.3
CNC(=O)C[C@H]1CC[C@H]2[C@@H](COc3ccc(NC(=O)c4cc(F)cc(F)c4)cc3C(=O)N2C)O1,/,5.3,-0.3,/
COc1cccc(NC(=O)N(C)C[C@@H]2Oc3cc(-c4ccccc4F)ccc3S(=O)(=O)N([C@@H](C)CO)C[C@@H]2C)c1,/,3.6,-4.3,/
CC(C)(C)NC(=O)CSc1nc2cccnc2n1C1CCCCC1,7.7,20.0*,-1.7,0.3
Cc1ccc(S(=O)(=O)/N=C2/NC(=O)/C(=C\c3ccco3)S2)cc1,3.7,/,/,16.7
CC1(C)CC[C@]2(C(=O)O[C@@H]3OC(CO)[C@@H](O)[C@H](O)[C@H]3O)CC[C@]3(C)C(=CCC4[C@@]5(C)CC[C@H](O[C@@H]6OC(C(=O)O)[C@@H](O)[C@H](O)[C@H]6O)C(C)(C)C5CC[C@]43C)[C@@H]2C1 (stereo partly specified),/,-1.1,3.1,/
O=[N+]([O-])c1cccnc1C1OCCO1,/,-5.3,1.9,-3.3
C[C@H]1CCCCO[C@H](CN(C)C(=O)Nc2cccc3ccccc23)[C@@H](C)CN([C@@H](C)CO)C(=O)c2cc(NS(=O)(=O)c3ccc(F)cc3)ccc2O1,/,17.1*,0.5,/
O=C(C1CCOCC1)N1CC(=O)N2[C@H](CO)[C@@H](c3ccc(C#CCc4ccccc4)cc3)[C@H]2C1,/,16.5*,0.8,/
COc1ccc(/C=N/NC(=O)c2ccco2)cc1Cn1nc(C)cc1C,7.1,34.2*,2.2,-2.0
C[C@H](CO)N1C[C@H](C)[C@@H](CN(C)Cc2ccncc2)Oc2cc(C3=CCCCC3)ccc2S1(=O)=O,/,/,0.1,/
C[C@H](CO)N1C[C@H](C)[C@@H](CN(C)S(=O)(=O)c2ccccc2F)Oc2ncc(C#Cc3cccnc3)cc2C1=O,/,-5.4,36.1*!,/
COc1ccc(CNC(=O)C[C@H]2C=C[C@@H](NC(=O)CN(C)C)[C@@H](CO)O2)cc1,/,-0.4,-2.9,/
O=C(NCCCc1ccccc1)C1CCC(=O)N(Cc2ccc(Cl)cc2)C1 (stereo unspecified),7.4,-2.9,-2.6,-0.1
COc1cccc(CN2[C@H](CO)[C@H](c3ccccc3)C23CN(C(=O)C2CCCC2)C3)c1,/,1.8,0.1,/
